Source: PubChem (several laboratories)
Sampled rows, rich in hits. Any-hit rate of the full collection: about 4.5%.
CSC inhib: blocks cancer stem cells | cancer stem cell-like cells viability, luminescence | inhibition, % at 7.5 µM | actives 1.1% (n = 300,000) | AID 2717; in the data active = inhibition above about 75%; tested in HMLE shEcad cells
Beta cell apopt: blocks beta cell apoptosis. INS-1E cytokine-induced death, ATP luminescence, 48 h; percent of positive-control rescue, neutral wells zero. protection from apoptosis, % (concentration not given with the values). actives 0.8% (n = 300,000);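 active = Every replicate reaches about 75%, or at least half do and their mean reaches it too, limit read from the data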;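 note: 0% = cytokine-treated negative control wells and 100% = positive control rescue; higher means more ATP so stronger rescue from cytokine killing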
Mdm2 MdmX PPI: inhibitors of human Mdm2/MdmX interaction; O15151+Q00987; inhibition, % at 8 µM; AID 485346; actives 3% (n = 330,000); SaOS-2 split-luciferase Mdm2/MdmX complementation, luminescence;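 active = inhibition of at least 50% at 8 µM in the primary screen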
697 NFkB inh: inhibitors of the PMA/ionomycin-induced NF-kB reporter in 697 B cells. 697 B-cell NF-kB luciferase reporter, 16 h. inhibition, % at 4 µM. actives 0.33% (n = 330,000); in the data active = inhibition above about 35%
Jurkat NFkB inh: lowers PMA/ionomycin-induced NF-kB signal in Jurkat cells. PMA/ionomycin-induced NF-kB luciferase reporter, luminescence. actives 0.53% (n = 330,000). inhibition, % at 4 µM; in the data active = inhibition above about 50%
Gli-Sufu antag: Gli-Sufu pathway antagonism; Sufu-KO-LIGHT fibroblasts, Gli luciferase reporter luminescence; inhibition, % at 5 µM; actives 0.74% (n = 340,000);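 active = inhibition above about 55%, limit read from the data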;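 note: 0% = DMSO-treated cells and 100% = wells with medium but no cells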
Mdm2-MdmX conf: confirmation of human Mdm2/MdmX interaction inhibitors; Mdm2-MdmX binding, luminescent assay; inhibition, % at 8 µM; actives 55% (n = 10,000); shares compounds with Mdm2 MdmX PPI; in the data active = inhibition above about 40%
Full FLuc ctr: inhibits full-length luciferase, flagging false Mdm2/MdmX hits; shares compounds with Mdm2 MdmX PPI; SaOS-2 full-length luciferase counterscreen, luminescence; actives 77% (n = 6,200); inhibition, % at 8 µM;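 active = mean inhibition at 8 µM reaching about 37%, which flags the compound as non-specific, limit read from the data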;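 note: p53-null SaOS-2 cells with luciferase driven by a doxycycline-inducible promoter; compound on cells about two nights before reading with doxycycline added after day one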
The depositor's hits bear a star; . = no result shown.

SMILES | CSC inhib | Beta cell apopt | Mdm2 MdmX PPI | 697 NFkB inh | Jurkat NFkB inh | Gli-Sufu antag | Mdm2-MdmX conf | Full FLuc ctr
Cc1ccc(C(=O)NCCN2C3=NC[C@H](Cc4ccc(O)cc4)N3C[C@H]2Cc2ccc(O)cc2)cc1Br | -7 | 0 | 3 | -20 | -14 | 5 | . | .
CCN1C(=O)[C@H]2[C@@H](c3ccc(-c4ccc(Cl)c(Cl)c4)c(OC)c3)N[C@@](C)(C(=O)OC)[C@H]2C1=O | 22 | -2 | 57* | -19 | -21 | 8 | 45* | 71*
CN(c1cccc(Cl)c1)S(=O)(=O)c1cccc(C(=O)Nc2nc3ccccc3[nH]2)c1 | 63 | 36 | 81* | -30 | 9 | 17 | 36 | 58*
Nc1ncc(Br)cc1S(=O)(=O)Nc1cc(C(F)(F)F)cc(C(F)(F)F)c1 | -6 | 15 | 79* | -28 | 5 | 16 | 38 | 56*
C[C@@H](C[C@@H](O)[C@H](O)C(C)(C)O)[C@@H]1CC[C@]2(C)C3=CC[C@H]4C(C)(C)C(=O)CC[C@]4(C)[C@H]3CC[C@@]12C | -6 | . | 51* | 7 | 26 | 31 | 40* | 96*
O=C(Nc1ccc(NC(=S)NC(=O)C(c2ccccc2)c2ccccc2)cc1)c1ccccc1 | 49 | 36 | 51* | -60 | 17 | 47 | 49* | 42*
COc1ccc(-c2ccc3c(c2)S(=O)(=O)c2cccc(C(=O)NCCOc4ccccc4)c2C3=O)cc1OC | -4 | 12 | 76* | 12 | 0 | 19 | 27 | .
CCOc1ccc(NC(=O)CCC(=O)O)cc1 | -4 | -2 | 20 | -10 | 8 | 5 | . | .
CCOC(=O)C1=C(COC(=O)/C=C/c2cccc([N+](=O)[O-])c2)NC(=O)NC1C (stereo not drawn) | -3 | -3 | 9 | 10 | 0 | 2 | . | .
COC(=O)Cn1c(=NC(=O)c2sc3ccccc3c2Cl)sc2cc(S(N)(=O)=O)ccc21 | -13 | -1 | 64* | -8 | -12 | 17 | 38 | 52*
Cc1ccc(C)n1-n1c(C)nc2sc(-c3ccccc3)cc2c1=O | 12 | 7 | -15 | -208 | -100 | 3 | . | .
O=C(c1ccc(-n2cccc2)cc1)N1CCN(Cc2ccccc2)CC1 | -2 | -11 | 0 | -10 | 1 | 0 | . | .
CCc1ccc(NC(=O)CNC(=O)[C@@H]2Cc3ccccc3CN2C(=O)OC(C)(C)C)cc1 | -1 | 1 | 19 | 1 | -19 | -10 | . | .
COc1ccc2c(c1)c(C(=O)N/N=C/c1ccc(Br)cc1)c(C)n2C | 47 | . | 56* | -30 | 41 | -5 | 39 | 54*
O=C(Nc1cccnc1)c1cccc(S(=O)(=O)N2CCc3ccccc32)c1 | -10 | -6 | 7 | -31 | 17 | 2 | . | .
COC(=O)c1c(-c2c(Cl)cccc2Cl)noc1NC(=O)NN1CCCCC1 | -13 | -7 | 29 | -13 | 1 | 0 | . | .
CC(=O)c1c(C)[nH]c(C(=O)COC(=O)c2c(-c3ccccc3)noc2C)c1C | -1 | 2 | 26 | -2 | 12 | -1 | . | .
N#C/C(=C\c1cccc([N+](=O)[O-])c1)c1nnc2n1CCCCC2 | -2 | 7 | 23 | 13 | -2 | 12 | . | .
CCCN(CC(=O)Nc1ccccc1OC)C(=O)CSC(=S)N1CCCC1 | -2 | 2 | 7 | 16 | -10 | -7 | . | .
COc1ccc(C2C(C(N)=O)=C(C)Nc3nc(CCCO)nn32)cc1OC (stereo not drawn) | -3 | . | 14 | 13 | -16 | -5 | . | .
CCN(CC)CCCCCCCCOC(=O)c1cc(OC)c(OC)c(OC)c1 | 35 | 6 | 50* | -23 | -14 | 7 | 28 | .
COc1ccc2c(c1)c1ncn(CCN3CCCC3)c(=O)c1n2C | -8 | -8 | 13 | -7 | -17 | 2 | . | .
CN1CCN(c2ccccc2NC(=O)c2ccc(-c3ccc(Cl)cc3Cl)o2)CC1 | 101* | 18 | 56* | -8 | 15 | 9 | 52* | 86*
FC(F)(F)c1ccc(C2[C@H]3CN(Cc4ccc(-c5ccccc5)cc4)[C@H](c4ccccc4)C34CC2(c2ccccc2)C4)cc1 (stereo partly drawn) | 12 | -7 | 16 | 12 | 8 | 1 | . | .
Cc1nn(-c2ccccc2)c(N2CCCC2)c1/C=N/NC(=O)c1cc(-c2ccccn2)nc2ccccc12 | 10 | 7 | 63* | 33 | 15 | 2 | 15 | .
SMILES | CSC inhib | Beta cell apopt | Mdm2 MdmX PPI | 697 NFkB inh | Jurkat NFkB inh | Gli-Sufu antag | Mdm2-MdmX conf | Full FLuc ctr
O=C(NCC(=O)N1CC=C(c2ccccc2)CC1)c1ccc(OC(F)F)cc1 | 26 | 13 | 15 | -3 | 0 | 18 | . | .
CCCCCc1cc(=O)oc2c(C(CCN3CCCC(C)C3)c3ccc(N(C)C)cc3)c(OC)cc(OC)c12 (stereo not drawn) | 109* | 63 | 96* | 9 | 19 | 22 | 27 | .
CC(C)(CO)NCc1ccccc1OCC(=O)Nc1ccccc1 | -5 | -4 | 4 | 5 | -25 | 3 | . | .
CCOC(=O)c1nnc(-c2ccc(C)cc2)nc1Oc1ccccc1Cl | . | -3 | 51* | -16 | -11 | -9 | -2 | .
C[C@H]1CN([C@@H](C)CO)C(=O)c2cccc(NC(=O)Nc3ccc(C(F)(F)F)cc3)c2O[C@@H]1CN(C)Cc1ccc(Cl)c(Cl)c1 | . | 23 | 72* | -10 | -37 | 5 | 49* | 75*
CC(Oc1ccc(F)cc1)C(=O)Nc1ccccc1N1CCCCC1 (stereo not drawn) | 21 | 2 | 30 | 19 | 7 | 3 | . | .
COc1ccc(CN2CCN(C(c3ccc(F)cc3)c3ccc(F)cc3)CC2)c(OC)c1OC | 60 | . | 81* | 3 | -6 | -7 | 45* | 69*
CC(Oc1cccc(Cl)c1)C(=O)Nc1nc(-c2ccccn2)cs1 (stereo not drawn) | 71 | . | 68* | -9 | 19 | -10 | 77* | 44*
COc1ccc(Cn2c(/C=C/c3ccccc3)nc3ccccc32)cc1 | 48 | 32 | -113 | -127 | -121 | -130 | . | .
O=C(Nc1cnn(C23CC4CC(CC(C4)C2)C3)c1)c1cnn2c(C(F)(F)F)cc(-c3ccco3)nc12 | 43 | 20 | 58* | 11 | -6 | 11 | 17 | .
CC(C)(C)[C@H]1C=C(C(=O)NCc2nc3ccccc3[nH]2)O[C@@H](OCc2ccc(CO)cc2)C1 | -9 | 0 | 53* | -7 | 7 | 2 | 54* | 93*
O=C(C[C@@H]1C/C=C\C[C@@H](Cc2ccc(F)cc2)C(=O)OCCNC1=O)N[C@H](CO)Cc1ccccc1 | 9 | 3 | 1 | -1 | -3 | 10 | . | .
COc1ccc(C(=O)/C(=C/O)N=Nc2ccc(F)cc2)cc1 | 53 | . | -14 | -49 | -22 | 9 | . | .
Cc1ccc2c(c1)C(c1ccccc1)N(C(=O)c1ccc(Br)cc1)CC(=O)N2 (stereo not drawn) | 0 | 3 | . | . | . | 11 | . | .
Cc1cc(C)cc(NC(=O)Cn2nnc(C(=O)NCc3ccc4c(c3)OCO4)c2N)c1 | 2 | 54 | 55* | 16 | 12 | -11 | 37 | 55*
COc1ccccc1C(=O)NC(=O)CSc1ccc(C)c(C)c1 | -11 | -1 | 19 | -9 | -3 | 8 | . | .
COc1cc(C(=O)/C=C/c2cccnc2)c([N+](=O)[O-])cc1OC | 11 | -6 | 55* | 11 | 17 | 1 | 20 | .
Cc1ccccc1C1C(C#N)=C2NC(=O)c3c(sc4c3CCCCC4)N2C2=C1C(=O)CC(C)(C)C2 (stereo not drawn) | 15 | 0 | 82* | -35 | -4 | . | 63* | 38*
